Among the data in PubChem BioAssay AID1794835 (Parasite Biology Lab, Institute for Biomedicine and …, 2023) are inhibition and outcome values, retold here.

About 45 (2%) of roughly 2,500 compounds were called active. Rule as the data show it: active = inhibition mostly above about 45% (no sharp cut-off); inactive = mostly below about 37%. This excerpt belongs to a sample that is enriched for actives.

The nature of the assay: anti-Giardia activity of synthetic compounds – Compounds Australia Scaffold Library subset, 24/48 h, primary screen (AID 1794835).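 As to inhibition: 0% = parasite counts in DMSO vehicle wells.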 The conditions noted are these: Giardia lamblia BRIS/91/HEPU/1279 trophozoite counts, imaging, at 10 µM.
Where [1] appears, read: measured here: growth inhibition at 24 h, stronger effect = higher value.

Turning to `CC(=O)Nc1ccc([N+](=O)[O-])c2nonc12`, the inhibition is, setting by setting: (stronger effect = higher value) 63.4% (active); under setting [1], 45%.

As for `CCc1ccc(NC(=O)[C@@H]2c3cc(OC)c(OC)cc3C(=O)N3CCCC[C@@H]23)cc1`, for the setting “stronger effect = higher value”, the inhibition is 28.1% (inactive).

Take `Cc1nn(C)c(C)c1CC(=O)N1CCC(N2CCCC2)C1` (stereo unspecified): the inhibition result was “inactive”.

In the case of `CSc1ccc(C2NCc3ccccc3-n3cccc32)cc1` (stereo unspecified), the inhibition (stronger effect = higher value) is 3.9% (inactive) and the inhibition under setting [1] stood at 18.8%.

Consider `COc1ccc(C2c3cccn3-c3ccccc3CN2C(=O)CCC(=O)NC2CCCCC2)cc1` (stereo unspecified), for which the inhibition result is “inactive”.

For the compound `O=[N+]([O-])c1ccc(N2CCC(c3ncc[nH]3)CC2)c2ccncc12`, the inhibition reads like this: (stronger effect = higher value) 88.1% (active); under setting [1], 64.1%.

Turning to `Cc1cccc(NC(=O)CN2CC(c3ccccc3)CC2=O)c1` (stereo unspecified), the inhibition runs as follows: (stronger effect = higher value) 10.4% (inactive); under setting [1], 2.3%.

For the compound `CC(=O)N1N=C2C3CCN(CC3)[C@@H]2[C@@H]1c1cccc2ccccc12`, the call was inactive. Under setting [1], this compound showed an inhibition of 4.2%.

Consider `Cc1ccc2c(C3CCNCC3)c[nH]c2c1`, for which the inhibition result was “inactive”.

As to `Cc1cccc(OCC(=O)N2CCN(Cc3nnsc3Cl)CC2)c1C`, the inhibition was 35.2% (inactive) (stronger effect = higher value) and 20.5% under setting [1].
